HIF-2a inh = blocks HIF-2a reporter activity | 360,000 tested, 0.72% active | 786-0 RCC cells HIF-2a reporter, luciferase luminescence, overnight | AID 624352 | inhibition, % at 18.8 µM;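 active = inhibition of the luminescence signal of 40% or more relative to plate controls, in a single-dose primary screen at 18.75 µM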
KKLEB cytotox = CF airway cell cytotoxicity counter-screen; KKLEB CF airway cells viability, ATPlite luminescence, overnight; stronger effect = lower value; cells stimulated with P. aeruginosa culture filtrate; activity change (cytotoxicity), % at 5 µM; 360,000 tested, 0.36% active;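 active = corrected activity change at or below -50% at 5 µM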
CF NFkB block = blocks PAF-induced NF-kB reporter in cystic fibrosis cells | AID 588850 | 360,000 tested, 0.86% active | inhibition, % at 5 µM | KKLEB NF-kB-GFP reporter, GFP fluorescence overnight;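 active = at least 50% inhibition at 5 µM, scaled per plate between neutral and stimulator controls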;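 note: PAF is a Pseudomonas aeruginosa culture filtrate used as stimulus; plate controls were PAF-stimulated DMSO wells for no effect and unstimulated DMSO wells for full effect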
TWEAK-Fn14 inh = blocks TWEAK-Fn14 interaction in a reporter cell assay; TWEAK-stimulated Fn14 reporter cells, luciferase luminescence, 8 h; inhibition, % at 10 µM; 360,000 tested, 2% active; in the data active = inhibition above about 50%
Peg3 prom inh = reduces Peg3 promoter-driven luciferase expression in HeLa. HeLa PEG-Prom luciferase reporter, luminescence, overnight. inhibition, % at 20 µM. AID 588405. 360,000 tested, 1.7% active;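 active = inhibition of at least 50% at 20 µM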
TROY signal inh = blocks TROY-dependent signaling in reporter cells; AID 1347056; inhibition, % at 10 µM; Q293 LMP1-TROYcd NF-kB luciferase reporter, 4 h; 360,000 tested, 0.98% active;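 active = compounds whose plate-normalised and pattern-corrected inhibition of the luciferase reporter signal at the single screening dose is 50% or more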
The depositor's hits bear a star; nt = no result shown; ! = not active in a repeat. Shown are actives, neighbours in structure and some others; about 4% of the full set was active somewhere.

SMILES	HIF-2a inh	KKLEB cytotox	CF NFkB block	TWEAK-Fn14 inh	Peg3 prom inh	TROY signal inh
COc1ccc(NC(C)=O)cc1NC(C)C(=O)Nc1cccc2ccccc12 (centres undefined)	-119	4	-15	37	-245	57*
O=C(NNc1ccc(F)cc1F)c1c(F)cccc1Cl	16	-21	9	58*	20	-11
COc1ccc(-c2sc3ccc(N4CCOCC4)cc3c2C#CCO)cc1	-27	0	17	90*	22	54*
O=C1c2ccccc2C(=O)c2c(O)c(O)cc(O)c21	5	11	-6	-3	-2	1
O=C1/C(=C\c2cccnc2)SC(=S)N1C1CCS(=O)(=O)C1 (centres undefined)	28	-6	66*	71*	39	13
COc1cc(NC(=O)CCc2c(C)noc2C)c(Cl)cc1C(=O)O	-2	-13	10	-17	-6	7
Cc1cc(N)ccc1-n1nc2ccccc2n1	5	7	-8	-5	-53	-19
O=C(Nc1nc2ccccc2s1)c1c(F)cccc1Cl	-225	9	-6	-11	-197	-58
O=C(NCCCN1CCOCC1)c1cc(-c2cccs2)on1	-167	3	-70	-73	-51	-58
CCOc1cc(N2CCOCC2)c(OCC)cc1NC(=O)c1nn(CC)c(=O)c2ccccc12	-18	-13	18	20	60*	-7
C[C@@H]1CN([C@@H](C)CO)C(=O)c2cc(Br)cnc2O[C@H]1CN(C)C(=O)NC1CCCC1	14	-14	2	5	1	21
C/C(Cl)=C\Cn1c(O)c(N=NC(N)=S)c2cc(Br)ccc21	19	-6	56*	-3	0	26
O=C(c1ccncc1)N1CCN(c2cc(-c3ccccc3)nc3cc(-c4cccc(Cl)c4)nn23)CC1	-26	-7	4	70*	47	23
CC(C)c1c(C(=O)N/N=C/c2ccc(OCc3ccccc3)cc2)nnn1-c1nonc1N	-14	-34	2	-34	-49	-19
Cc1ccc2nc(/C(C#N)=C/c3cn[nH]c3-c3ccc(F)cc3)[nH]c2c1	-31	-6	-4	59*	27	16
COc1ccc(-n2nc3c(N4CCC(C(=O)NCCc5ccccc5C)CC4)nnc(C)c3c2C)cc1	0	0	-3	-15	103*	6
COC(=O)C1CCN(C2CN(Cc3ccccc3)S(=O)(=O)C2)CC1 (centres undefined)	8	25	-23	-14	-7	8
Cc1cc(C)c2nc(NC(=O)c3ccc(OCC4CCCO4)cc3)sc2c1 (centres undefined)	-108	-4	7	53*	-135	-12
Cc1noc(NS(=O)(=O)c2ccc(N/C=C\C(=O)c3ccncc3)cc2)c1C	9	5	18	13	-3	-10
Cc1[nH]c2c(ccc3cccnc32)c1C	-73	1	-3	-3	-64	-45
Oc1c(C(Nc2cccc(C(F)(F)F)c2)c2ccncc2)ccc2cccnc12 (centres undefined)	13	-11	-25	52*	18	-28
Cc1ccc(C)c(NC(=S)NC(NC(=O)Cc2ccccc2)C(Cl)(Cl)Cl)c1 (centres undefined)	7	10	18	-23	84*	10
CC1CCc2nc(N)c(C#N)c(-c3ccncc3)c2C1 (centres undefined)	20	-10	-9	3	17	-12
COCCN1CCN(C(=O)c2cc(COc3ccc(F)c(F)c3)on2)CC1	-94	8	-4	77*	-46	-23
CCN1CCN(S(=O)(=O)c2ccc(Cl)c(C(=O)NCc3nc4ccccc4[nH]3)c2)CC1	1	-6	-6	8	14	-19
SMILES	HIF-2a inh	KKLEB cytotox	CF NFkB block	TWEAK-Fn14 inh	Peg3 prom inh	TROY signal inh
CC(=O)c1ccc(-c2ccc(C(=O)NCC(c3ccc(F)cc3)N3CCOCC3)o2)cc1 (centres undefined)	-35	0	-13	-25	-38	-14
COc1ccccc1OCc1cc(-c2ccccc2)no1	-316	7	20	-32	-312	-76
CN(C)c1ccc(/C=C/c2nc3ccccc3c(=O)[nH]2)cc1	-87	-77*	-16	88*	21	70*
S=C(Nc1cccc(Cl)c1)Nc1cccc2cnccc12	-39	-2	2	76*	-22	34
CCOC(=O)C1(CCOc2ccccc2)CCN(Cc2ccc(O)c(OCC)c2)CC1	-10	-1	-13	4	-2	43
COC(=O)CN(C)C(=O)c1ccc(OC2CCN(S(=O)(=O)N(C)C)CC2)cc1	-119	-7	6	-9	-37	-56
NC(c1csc(Nc2ccc(C(=O)NCCO)cc2)n1)C1CCCCC1 (centres undefined)	8	1	-22	-22	6	-6
O=C(CSc1ccc(-c2ccccn2)nn1)c1ccc(F)cc1	1	2	12	82*	-1	-11
Clc1ccccc1OCCn1nnc2ccccc21	-255	-12	-9	95*	-243	-16
Cc1cccc(C(=O)NCC(=O)OCC(=O)c2cc(C)n(CC3CCCO3)c2C)c1 (centres undefined)	-32	-11	12	59*	12	80*
O=C(Nc1cccc(/C=C/c2nc3ccccc3c(=O)[nH]2)c1)c1ccccc1Cl	-232	-10	3	72*	-13	38
Cc1ccc(NC(=O)C(C)OC(=O)Cn2[nH]c(=O)c3ccccc3c2=O)cc1 (centres undefined)	-1	1	-6	-13	5	24
CCOc1ncccc1C(=O)OC(C)C(=O)Nc1ccc(Cl)cn1 (centres undefined)	10	-15	36	-3	4	6
CC1CCC(C(C)C)C(OC(=O)Cn2c(-c3ccccc3)[n+](C)c3ccccc32)C1 (centres undefined)	-2	-54*!	55*!	64*	65*	57*
Brc1ccc2nc(-c3c[nH]c4ccccc34)cn2c1	-341	-3	-32	-10	-378	-39
Ic1ccc(N2CCN(Cc3c[nH]c4ncccc34)CC2)cc1	-11	3	-1	9	13	15
Cc1ccccc1-n1c(SCC(=O)N/N=C/c2c(C)nn(-c3ccccc3)c2C)nc2ccccc2c1=O	15	19	-9	-21	54*	6
Cc1ccc(N=Nc2ccc(O)c3ncccc23)cc1C	-179	-7	22	10	-79	9
Cc1onc(-c2ccccc2)c1C(=O)Nc1ccc(Br)cc1Cl	-2	19	-17	-15	-112	17
O=C(CCCC(=O)N1CCN(c2ccccc2F)CC1)N1CCN(c2ccccc2F)CC1	-35	-1	-1	31	-57	39

Compound activity: PubChem, Sanford-Burnham Center for Chemical Genomics
